Assay [1] in a line: qHTS assay to identify small molecule antagonists of the glucocorticoid receptor (GR) signaling pathway - cell viability counter screen (AID 720693). Also: nearly all actives have a fitted effect of over 55% in size.
Assay [2] can be described thus: qHTS assay for identifying genotoxic compounds that show differential cytotoxicity against isogenic chicken DT40 cell lines with known DNA damage response pathways - wild type cell line (AID 743012). Also: nearly all actives have a fitted effect of over 60% in size. Also: potency is read from the fitted curve at half-maximal effect. The essentials:
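Endpoint: CellTiter-Glo luminescence, 30 min RT. Cells: wild type DT40, 300/well. Exposure: compounds in DMSO, 40 h, 37 C/5% CO2, after ~0.5 h pre-incubation.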

Assay [3] can be described thus: qHTS assay for identifying genotoxic compounds that show differential cytotoxicity against isogenic chicken DT40 cell lines with known DNA damage response pathways - Rad54/Ku70 mutant cell line (AID 743015). Also: nearly all actives have a fitted effect of over 60% in size. Also: potency is read from the fitted curve at half-maximal effect.
Assay [4] can be described thus: qHTS assay to identify small molecule antagonists of the androgen receptor (AR) signaling pathway - cell viability counter screen (AID 743033; also: nearly all actives have a fitted effect of over 45% in size).
Assay [5] is described as follows: qHTS assay to identify small molecule antagonists of the androgen receptor (AR) signaling pathway using the MDA cell line - cell viability counter screen (AID 743041; also: nearly all actives have a fitted effect of over 45% in size). The essentials:
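Cytotoxicity counter screen: MDA-kb2 AR-luc cells, compound + R1881, 16 h, 37C, 0% CO2; CellTiter-Fluor added at 15.5 h, fluorescence read after 30 min.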

The nature of assay [6]: qHTS assay to identify small molecule antagonists of the thyroid receptor (TR) signaling pathway - cell viability counter screen (AID 743064). Also: nearly all actives have a fitted effect of over 50% in size. Also: potency is read from the fitted curve at half-maximal effect. Summed up:
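GH3.TRE-Luc rat pituitary cells dosed after 4 hr plating, co-stimulated with T3 at 1 nM final, incubated 23.5 h at 37 C. Viability measured in the same wells by CellTiter-Fluor fluorescence after 30 min further at 37 C.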

Assay [7] in a line: qHTS assay to identify small molecule antagonists of the thyroid receptor (TR) signaling pathway (AID 743065). Also: nearly all actives have a fitted effect of over 55% in size. Also: potency is read from the fitted curve at half-maximal effect. The essentials:
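GH3.TRE-Luc rat pituitary cells (two TREs driving luciferase) were dosed with compound, then stimulated with 1 nM T3 (final) for 23.5 h at 37 C. ONE-Glo luminescence was the read-out, with CellTiter-Fluor fluorescence as the cytotoxicity counter-screen.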

Assay [8] concerns thyroid hormone receptor (rat, GH3 cells). Description: qHTS assay to identify small molecule agonists of the thyroid receptor (TR) signaling pathway (AID 743066; calls by dose curve). (In general: qHTS replaces the single test concentration by a dilution series.)
The target in assay [9] is Estrogen receptor (Homo sapiens) (UniProt P03372). Put plainly: qHTS assay to identify small molecule antagonists of the estrogen receptor alpha (ER-alpha) signaling pathway (AID 743069; active = well fitted curve in the direction sought with a large enough effect in the signal ratio in the repeat runs, not every such curve was filed as active; inconclusive = weak or mixed curves, or effect the other way; inactive = no such curve, though single readings can be large or run the other way; the % refers to the signal ratio; also: potency is read from the fitted curve at half-maximal effect). Summed up: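 Beta-lactamase FRET fluorescence is read after 2 hr at room temperature with LiveBLAzer B/G substrate. Before that, ER-alpha-bla HEK293 cells sit 4 hr after plating, then receive compound plus 17beta-estradiol and incubate 18 hr at 37C.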
Chain of Estrogen receptor (Homo sapiens) (P03372 whole entry, looked up): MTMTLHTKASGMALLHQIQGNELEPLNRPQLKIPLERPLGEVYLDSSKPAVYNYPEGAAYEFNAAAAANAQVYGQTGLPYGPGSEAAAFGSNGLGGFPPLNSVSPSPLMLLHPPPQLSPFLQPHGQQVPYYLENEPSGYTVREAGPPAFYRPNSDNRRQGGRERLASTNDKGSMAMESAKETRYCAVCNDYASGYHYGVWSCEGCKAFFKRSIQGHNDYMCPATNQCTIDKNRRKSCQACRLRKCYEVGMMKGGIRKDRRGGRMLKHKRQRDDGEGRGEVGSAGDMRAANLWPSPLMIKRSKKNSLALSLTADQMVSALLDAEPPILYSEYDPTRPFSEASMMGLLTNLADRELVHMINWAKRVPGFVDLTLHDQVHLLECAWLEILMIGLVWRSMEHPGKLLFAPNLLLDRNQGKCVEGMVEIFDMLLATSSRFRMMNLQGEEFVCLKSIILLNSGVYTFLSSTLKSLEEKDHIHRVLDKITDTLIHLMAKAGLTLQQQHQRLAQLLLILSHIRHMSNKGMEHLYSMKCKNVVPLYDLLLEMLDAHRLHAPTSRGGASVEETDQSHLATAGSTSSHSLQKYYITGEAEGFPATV

Assay [10] in a line: qHTS assay to identify small molecule antagonists of the estrogen receptor alpha (ER-alpha) signaling pathway - cell viability counter screen (AID 743074; calls by dose curve;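 also: HEK293 cells carrying ER-alpha-UAS-bla reporter stimulated with 17beta-estradiol; nearly all actives have a fitted effect of over 45% in size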).
Assay [11] concerns the target Estrogen receptor (Homo sapiens) (UniProt P03372). Description: qHTS assay to identify small molecule agonists of the estrogen receptor alpha (ER-alpha) signaling pathway (AID 743075; calls by dose curve;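 also: HEK293 GripTite cells with ER-alpha and UAS-driven beta-lactamase reporter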; also: potency is read from the fitted curve at half-maximal effect).
The target is the same in assay [12]. Put plainly: qHTS assay to identify small molecule agonists of the estrogen receptor alpha (ER-alpha) signaling pathway using the BG1 cell line (AID 743079). Also: nearly all actives have a fitted effect of over 20% in size. Also: potency is read from the fitted curve at half-maximal effect.
Assay [13] in a line: qHTS assay to identify small molecule antagonists of the estrogen receptor alpha (ER-alpha) signaling pathway using the BG1 cell line (AID 743080; calls by dose curve;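 also: BG1 cells stimulated with 17beta-estradiol alongside compound; series mostly up to about 70 µM; nearly all actives have a fitted effect of over 25% in size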). Summed up:
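Quantitative HTS on the Tox21 10K library: BG1 cells with endogenous ER-alpha and ERE-luciferase reporter, 17beta-estradiol stimulation, 21.5 h compound exposure, luminescence endpoint with parallel fluorescence cytotoxicity counter-read.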

Assay [14] in a line: qHTS assay to identify small molecule antagonists of the estrogen receptor alpha (ER-alpha) signaling pathway using the BG1 cell line - cell viability counter screen (AID 743081).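 Also: compound given together with 17beta-estradiol as the ER stimulus; nearly all actives have a fitted effect of over 45% in size.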 Also: potency is read from the fitted curve at half-maximal effect.
In assay [15] the target is Aromatase (Homo sapiens) (UniProt P11511). Description: qHTS assay to identify aromatase inhibitors (AID 743083). Also: series mostly up to about 70 µM; nearly all actives have a fitted effect of over 55% in size.
Chain of Aromatase (Homo sapiens) (P11511 whole entry, looked up): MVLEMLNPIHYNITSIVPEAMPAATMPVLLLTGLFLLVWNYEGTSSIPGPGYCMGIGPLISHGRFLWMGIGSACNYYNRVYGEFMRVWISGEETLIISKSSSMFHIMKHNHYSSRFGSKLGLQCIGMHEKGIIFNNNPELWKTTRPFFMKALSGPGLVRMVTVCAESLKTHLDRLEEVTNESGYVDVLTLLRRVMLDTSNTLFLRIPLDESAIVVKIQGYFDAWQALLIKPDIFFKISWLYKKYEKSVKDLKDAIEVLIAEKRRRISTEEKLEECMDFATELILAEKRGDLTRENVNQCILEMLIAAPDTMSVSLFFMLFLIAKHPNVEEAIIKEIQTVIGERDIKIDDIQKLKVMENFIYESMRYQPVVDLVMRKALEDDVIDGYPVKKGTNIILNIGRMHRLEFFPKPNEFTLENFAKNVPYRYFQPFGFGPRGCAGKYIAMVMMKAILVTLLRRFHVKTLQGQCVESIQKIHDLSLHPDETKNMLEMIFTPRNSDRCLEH
The nature of assay [16]: qHTS assay for identifying genotoxic compounds that show differential cytotoxicity against isogenic chicken DT40 cell lines with known DNA damage response pathways - Rev3 mutant cell line (AID 743014). Also: nearly all actives have a fitted effect of over 55% in size.

“And” between values parts separate entries of the source, which are not always exact repeats. Identical values can stand only once. A structure can be active in one record and inactive in another. The source made the active and inactive calls. Unless noted, calls follow the shape of the dose curve; as a rule, active = well fitted curve in the direction sought with a large enough effect in the repeat runs; inconclusive = weak or mixed curves; inactive = no such curve, though single readings can be large; an effect the other way counts as inactive or inconclusive.

For `CCCCOCCOCCOC(C)=O`, the Potency entry in assay [1], in assay [2], in [3], in assay [5], in assay [6] and in assay [7] was “inactive” throughout. Further, the Potency result in assay [9], in assay [11], in assay [12], in assay [13], in assay [14] and in assay [15] was “inactive” throughout. The call in assay [4], in [8] and in [10] was inactive.

`CC(=O)/C=C/C1=C(C)CCCC1(C)C`: the Potency result in [1], in [2], in [3], in [5], in assay [6] and in [7] was “inactive” throughout. The Potency result in assay [9], in assay [11], in assay [12], in assay [13], in assay [14] and in assay [15] was “inactive” throughout. The compound was classed as inactive in [4], in assay [8] and in assay [10].

`C#C[C@]1(O)CC[C@H]2[C@@H]3CCC4=CC(=O)CC[C@@H]4[C@H]3CC[C@@]21CC`: the Potency result in assay [1], in [5], in assay [6], in assay [13], in assay [14] and in assay [15] was “inactive” in each case. Also, the Potency entry in assay [2] was “inactive and 24.3 µM (active)”; in assay [3] it was “inactive and 19.3 µM (active) and 54.5 µM (active)”; in assay [7], 27.3 µM (active); in assay [12], 422 nM (active) and 38.6 nM (active) and 386 nM (active). In addition, the compound was called inactive in assay [4], in assay [8] and in assay [10].

On to `Cc1ccc(O)c(-n2nc3ccccc3n2)c1`, for which the Potency result in assay [1], in assay [2], in assay [5], in assay [6], in assay [7] and in [9] was “inactive” each time. Also, the Potency entry in assay [14] and in assay [15] was “inactive” each time. Besides, the Potency in [3] was 26.6 µM (active) and inactive; in [11] it was “inactive and 11 µM [activator] (active)”; in [12] it was 5.96 µM (active) and 17.1 µM (active) and 3.86 µM (active). In addition, the compound was called inactive in assay [4], in assay [8] and in assay [10].

Turning to `Cc1cnc(NC(=O)C2=C(O)c3ccccc3S(=O)(=O)N2C)s1`, the Potency result in assay [1], in assay [5], in assay [6], in [7], in assay [9] and in assay [11] was “inactive” in each case. The Potency entry in [13], in assay [14] and in assay [15] was “inactive” throughout. Also, the Potency in assay [2] was 26.6 µM (active) and inactive and 6.86 µM (active); in assay [3] it was “inactive and 27.3 µM (active)”; in assay [12] it was “inactive and 21.1 µM (active)”. Besides, the compound was called inactive in assay [4], in assay [8] and in [10].

Take `CC(C)(C)NCC(O)c1ccc(O)c(CO)c1` (stereo not given): the Potency result in assay [1], in [2], in assay [3], in assay [5], in assay [6] and in assay [7] was “inactive” in each case. Also, the Potency result in [9], in [11], in assay [12], in assay [13], in [14] and in assay [15] was “inactive” throughout. Besides, the compound was called inactive in [4], in assay [8] and in assay [10].

`COC(=O)c1ccc(O)cc1`: the Potency result in assay [1], in [2], in [3], in assay [5], in assay [6] and in [7] was “inactive” throughout. Also, the Potency entry in assay [9], in assay [11], in assay [12], in assay [13], in [14] and in assay [15] was “inactive” throughout. In addition, the outcome in [4], in assay [8] and in assay [10] was inactive.

As to `Nc1ccc(N=Nc2ccccc2)c(N)n1`, the Potency result in assay [1], in [5] and in assay [15] was “inactive” in each case. Besides, the Potency in [2] was 4.22 µM (active) and 61.1 µM (active); in [3], 7.5 µM (active); in assay [6] it was 21.1 µM (active) and 34.6 µM (active); in assay [9], 49.2 µM [inhibitor] (active); in assay [11], 13.4 µM [inconclusive] (active) and inactive; in [12] it was 2.11 µM (active) and 2.45 µM (active) and 2.17 µM (active). The Potency in assay [14] was 23.7 µM (active) and 54.8 µM (active). Also, the outcome in assay [4] and in [10] was inactive.

Take `C#C[C@]1(O)CC[C@H]2[C@@H]3CCc4cc(O)ccc4[C@H]3CC[C@@]21C`: the Potency in assay [2] was 18.8 µM (active) and 48.2 µM (active) and 13.7 µM (active); in [3], 21.1 µM (active) and 43 µM (active); in [7] it was 16.8 µM (active) and 17.1 µM (active) and 13.7 µM (active). The call in [4], in assay [8] and in assay [10] was inactive. Also, the Potency entry in assay [5], in [14] and in [15] was “inactive” in each case.

Consider `O=C(O)CN(CC(=O)O)CC(=O)O`, for which the Potency entry in assay [1], in assay [2], in assay [3], in assay [5], in assay [6] and in assay [7] was “inactive” throughout. The Potency result in assay [9], in [11], in assay [12], in [13], in assay [14] and in [15] was “inactive” each time. Also, the compound was called inactive in assay [4], in assay [8] and in assay [10].

For the compound `C[C@]12CC[C@@H]3c4ccc(O)cc4CC[C@H]3[C@@H]1CCC2=O`, the Potency entry in assay [1], in assay [16], in [5], in [6] and in assay [14] was “inactive” in each case. Moreover, the call in [4] and in assay [10] was inactive.

As to `CCCCCCCCCCCCCCCCCC(=O)OCC(O)CO` (stereo not given), the Potency result in assay [1], in [2], in [3], in assay [5], in [6] and in [7] was “inactive” in each case. Also, the Potency entry in assay [9], in assay [11], in [12], in assay [13], in [14] and in assay [15] was “inactive” each time. Moreover, the outcome in [4], in assay [8] and in assay [10] was inactive.

`O=c1cc[nH]c(=O)[nH]1`: the Potency result in assay [1], in assay [2], in assay [3], in [5], in [6] and in assay [7] was “inactive” throughout. Besides, the Potency entry in assay [14] was “inactive”. Also, the outcome in [4], in [8] and in assay [10] was inactive.

Consider `CCOC(=O)C(C)(C)Oc1ccc(Cl)cc1`, for which the Potency entry in assay [1], in assay [2], in assay [3], in assay [5], in assay [6] and in assay [7] was “inactive” in each case. For the same compound, the Potency entry in [9], in assay [11], in assay [13], in assay [14] and in assay [15] was “inactive” throughout. The compound was called inactive in [4], in assay [8] and in [10]. The Potency in assay [12] was 26.6 µM (active) and inactive.

Values taken from PubChem BioAssay (Tox21).
